# From PubChem BioAssay (NCATS)
# Inconclusive results are not listed. Active and inactive are the calls of the source. Unless noted, calls follow the shape of the dose curve; as a rule, active = well fitted curve in the direction sought with a large enough effect; inconclusive = small, poorly fitted or top-dose-only effect, or another doubt; inactive = no such curve, though single readings can be large; an effect the other way counts as inactive or inconclusive.
# Experiments:
# [1] = target: Cytochrome P450 3A4 (Homo sapiens) (UniProt P08684); assay: qHTS Assay for Inhibitors and Substrates of Cytochrome P450 3A4 (AID 884); also: nearly all actives have a fitted effect of over 50% in size; also: potency is read from the fitted curve at half-maximal effect; as to activity change, negative = inhibition: % is scaled to controls: 0 for no effect and ±100 for the full control effect
# Cytochrome P450 3A4 (Homo sapiens), sequence (P08684 whole entry, looked up): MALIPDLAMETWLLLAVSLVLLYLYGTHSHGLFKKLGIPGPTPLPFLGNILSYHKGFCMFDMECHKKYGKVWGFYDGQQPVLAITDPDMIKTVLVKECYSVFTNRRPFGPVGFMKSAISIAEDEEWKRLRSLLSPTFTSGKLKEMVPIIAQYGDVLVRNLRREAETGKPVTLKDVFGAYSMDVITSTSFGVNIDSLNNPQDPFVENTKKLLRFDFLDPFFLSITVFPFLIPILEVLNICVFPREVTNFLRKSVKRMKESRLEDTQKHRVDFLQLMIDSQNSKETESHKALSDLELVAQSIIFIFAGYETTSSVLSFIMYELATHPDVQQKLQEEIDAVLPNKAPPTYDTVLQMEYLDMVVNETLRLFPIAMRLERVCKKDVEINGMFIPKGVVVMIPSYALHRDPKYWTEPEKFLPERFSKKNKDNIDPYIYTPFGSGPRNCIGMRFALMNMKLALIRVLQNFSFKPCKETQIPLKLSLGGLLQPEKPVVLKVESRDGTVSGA
# In short: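 Luminescent readout of luciferin produced by CYP3A4 (20 nM) dealkylation of Luciferin-PPXE, 25 uM (its KM). NADPH-driven reaction ran 60 min at RT after 10 min compound preincubation; data scaled to 57 uM ketoconazole as 100% inhibition.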
# [2] = Confirmation and Secondary Assay for Modulators of Hemoglobin Beta Chain Splicing at IVS2 654 locus (AID 910);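 also: HeLa cells stably carrying EGFP split by mutant beta-globin IVS2-654 intron; % of control where 0% means no effect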
# In short: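 HeLa cells stably expressing EGFP interrupted by β-globin IVS2-654 intron, seeded overnight in Opti-MEM/2% FCS, then treated 2 days at 37 °C. Restored splicing read as total peak GFP intensity per well by laser scanning cytometry (488 nm excitation, 500–520 nm emission); 500 nM antisense PNA as control.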
# [3] = Confirmation and Secondary Assay for Modulators of Hemoglobin Beta Chain Splicing at IVS2 705 locus (AID 930);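 also: HeLa cells stably expressing the EGFP-705 splicing reporter; GFP fluorescence per well restored by corrected splicing of the IVS2-705 intron in EGFP; % of control where 0% means no effect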
# In short: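 Fluorescence gain (488 nm laser, 500-520 nm PMT) reflects restored correct splicing of a mutant IVS2-705 intron inside EGFP in stably transfected HeLa cells after 2-day compound treatment.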
# [4] = qHTS Assay for Lipid Storage Modulators (AID 1519; calls by dose curve; as to activity change, negative = inhibition: % is scaled to controls: 0 for no effect and ±100 for the full control effect); details: Drosophila S3 cells, BODIPY lipid droplet/cell ratio, laser cytometry, cells loaded with oleic acid; for activity change, negative = inhibition: at 57.5 µM (top of the series)
# In short: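 Cells seeded at 5,000 per well were treated with compounds over a concentration series and loaded with oleic acid (400 uM, as added). Lipid droplet fluorescence (488 nm excitation, 500-530 nm channel) was read by laser-scanning cytometry and normalized to 20 uM Triacsin C.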
# [5] = target: Cytochrome P450 3A4 (Homo sapiens) (UniProt P08684); assay: qHTS Assay for Activators of Cytochrome P450 3A4 (AID 885); also: nearly all actives have a fitted effect of over 65% in size
# In short: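 Activators are scored by enhanced luminescence from CYP3A4 conversion of luciferin-PPXE (25uM, equal to KM) to luciferin, after 60 min at RT with an NADPH-regenerating system.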
# [6] = measured here: cell count channel max response
# [7] = measured here: lipid channel max response
SMILES,Potency [1],Potency [2],Potency [3],"activity change, negative = inhibition [4]","max response [4, 6]","max response [4, 7]",Potency [5]
CC(CCC(=O)O)C1CCC2C3CC[C@H]4CC(O)CC[C@@]4(C)C3C=C[C@]12C (some centres undefined),inactive,inactive,inactive,5.52% (inactive),9.1%,18.3%,
COC(=O)CC1C(C)(C)C(=O)C2CC3=C(CC[C@]4(C)C3=CC(=O)OC4c3ccoc3)[C@@]1(C)C2=O (some centres undefined),2.51 µM (active),inactive,,-1.73% (inactive),16%,14.2%,
CSC(N)=NCCCC(N)C(=O)O (centres undefined),inactive,inactive,inactive,1.56% (inactive),5.01%,8.49%,
O=c1cc(-c2ccccc2O)oc2cc(O)ccc12,inactive,inactive,inactive,8.08% (inactive),28.6%,40%,
OCC1OC(n2cnc3c(Cl)ncnc32)C(O)C1O (centres undefined),inactive,inactive,,1.41% (inactive),10.1%,10.3%,
CNC(CC(=O)O)C(=O)O (centres undefined),inactive,inactive,inactive,0.835% (inactive),10.8%,11.7%,
CC(=O)OC1CC2C(C)(C)C(=O)C=C[C@]2(C)C2CC[C@@]3(C)C(c4ccoc4)OC(=O)C4O[C@@]43[C@]12C (some centres undefined),12.6 µM (active),inactive,inactive,-1.71% (inactive),11.5%,11.5%,
CC(=O)O[C@@]1(C(C)=O)CCC2C3C=C(C)C4=CC(=O)CCC4(C)C3CCC21C (some centres undefined),inactive,inactive,inactive,3.94% (inactive),7.28%,12.7%,
O=c1cc(-c2ccc(O)c(O)c2)oc2ccccc12,15.8 µM (active),inactive,inactive,2.38% (inactive),-4.12%,2.75%,inactive
C/C(=C\CO)CCC(C)CCCC(C)CCCC(C)C (centres undefined),inactive,inactive,inactive,6.09% (inactive),8.07%,14.9%,
COc1ccc(C(=O)/C=C/c2ccccc2)cc1,inactive,inactive,inactive,8.41% (inactive),-9.97%,-1.31%,
COc1ccccc1-c1coc2cc(O)ccc2c1=O,25.1 µM (active),inactive,inactive,5.08% (inactive),-6.55%,10.3%,inactive
COc1ccc(-c2coc3cc(O)ccc3c2=O)c(O)c1O,inactive,inactive,inactive,8.68% (inactive),-1.1%,7.57%,
CC(C)C1=CC2=CC[C@@H]3[C@](C)(CO)CCC[C@]3(C)C2CC1 (some centres undefined),inactive,inactive,inactive,1.89% (inactive),10.4%,14.9%,
C=C1CCC(OC(C)=O)/C(C)=C/CC2[C@H]1CC2(C)C (some centres undefined),31.6 µM (active),inactive,inactive,1.96% (inactive),2.53%,5.33%,inactive
CC(=O)OC1CC(OC(C)=O)[C@]2(C)C(CC(O)[C@]3(C)C2CC[C@@]2(C)C(c4ccoc4)OC(=O)C4O[C@]432)C1(C)C (some centres undefined),2.51 µM (active),inactive,inactive,-15.6% (inactive),-1.7%,-11.8%,inactive
Cc1c(S(=O)(=O)O)oc2c1C(=O)C(=O)c1c-2ccc2c1CCCC2(C)C,10 µM (active),inactive,inactive,4.38% (inactive),7.96%,15.5%,inactive
O=c1[nH]c(=O)n(C2CC(O)C(CO)O2)cc1F (centres undefined),inactive,inactive,inactive,3.4% (inactive),3.49%,8.27%,
c1ccc2c(c1)CN1CCCC1=N2,inactive,inactive,inactive,5.8% (inactive),4.77%,11.2%,inactive
C=C1C2=CC(=O)OC(c3ccoc3)[C@]2(C)CCC1[C@]1(C)C=CC(=O)C(C)(C)C1CC(=O)OC (some centres undefined),3.98 µM (active),inactive,inactive,-2.8% (inactive),12.4%,11.5%,inactive
COC(=O)CC1C2(C)CC34OC5(C)O[C@@]6(C7/C(=C(/O)C(C)C)C(=O)OC(c8ccoc8)[C@]7(C)C(OC(C)=O)C(OC(C)=O)[C@]6(O5)[C@@]13C)C(OC(C)=O)[C@]4(O)C2OC(=O)C(C)C (some centres undefined),12.6 µM (active),inactive,inactive,8.78% (inactive),16.6%,29.3%,inactive
CCC(C)C(=O)OC1C2CC3=C4CC(=O)OC(c5ccoc5)[C@]4(C)CCC3[C@@](C)(C2=O)C(CC(=O)OC)C1(C)C (some centres undefined),6.31 µM (active),inactive,inactive,-2.94% (inactive),-4.4%,-5.82%,inactive
O=C(Cc1ccccc1)NO,inactive,inactive,inactive,4.41% (inactive),2.32%,5.58%,

SMILES,Potency [1],Potency [2],Potency [3],"activity change, negative = inhibition [4]","max response [4, 6]","max response [4, 7]",Potency [5]
Oc1cc(O)c2c(c1)OC(c1cc(O)c(O)c(O)c1)C(O)C2 (centres undefined),inactive,inactive,,12.8% (inactive),12.7%,24.8%,
CCOC(=O)CCC(=O)O[C@H]1C(O[C@@H]2C(C)[C@H](O[C@H]3C[C@@](C)(OC)C(O)C(C)O3)C(C)C(=O)OC(CC)[C@@](C)(O)C(O)[C@H](C)C(=O)C(C)C[C@]2(C)O)OC(C)CC1N(C)C (some centres undefined),20 µM (active),inactive,inactive,-0.5% (inactive),3.86%,3.45%,
COc1ccc(C(C)C(=O)c2ccc(O)cc2O)cc1 (centres undefined),3.98 µM (active),inactive,inactive,0.578% (inactive),-18.6%,-16.9%,inactive
COc1ccccc1-c1cc(=O)c2cccc(OC)c2o1,20 µM (active),inactive,inactive,6.98% (inactive),13.5%,23.2%,inactive
O=C(/C=C/c1ccccc1)c1ccc(O[C@H]2OC(CO)C(O)C(O)C2O)cc1O (some centres undefined),inactive,inactive,inactive,-0.595% (inactive),18.3%,22.6%,
COc1ccc2c(c1)CCC1C2CC[C@@]2(C)C(O)CCC12 (some centres undefined),inactive,inactive,inactive,6.39% (inactive),9.55%,16.1%,
O=C(/C=C/c1ccc(O)cc1)c1ccccc1O,1.58 µM (active),inactive,inactive,-18.4% (inactive),5.42%,-11.8%,inactive
COC(=O)C(O)C1C(C)(C)C(OC(C)=O)C2CC3=C4CC(=O)OC(c5ccoc5)[C@]4(C)CCC3[C@@]1(C)C2=O (some centres undefined),10 µM (active),inactive,inactive,0.311% (inactive),4.91%,8.34%,
COc1c(C(C)C)oc2cc3oc(=O)ccc3cc12,inactive,inactive,inactive,5.54% (inactive),15.7%,22.2%,
CC(=O)OC1CC2C(C)(C)C(=O)C3OC3[C@]2(C)C2CC[C@@]3(C)C(c4ccoc4)OC(=O)C4OC43[C@]12C (some centres undefined),inactive,inactive,inactive,-0.845% (inactive),-15.4%,-5.43%,
CS(=O)(=O)CCCCN=C=S,inactive,inactive,inactive,-15.3% (inactive),-1.15%,-18%,
CC(C)=CC1C(CO)C1(C)C (centres undefined),inactive,inactive,inactive,4.52% (inactive),11.9%,18.1%,
CC1O[C@@H](O[C@H]2C(Oc3cc(O)c4c(=O)cc(-c5ccc(O)cc5)oc4c3)OC(CO)C(O)C2O)C(O)C(O)C1O (some centres undefined),inactive,inactive,inactive,4.65% (inactive),16.6%,23.3%,
CC(=O)OC1CC[C@]2(C)C(CC(OC(C)=O)[C@]3(C)C2CC[C@@]2(C)C(c4ccoc4)OC(=O)C4O[C@]432)C1(C)C (some centres undefined),inactive,inactive,inactive,15.1% (inactive),12.6%,25.6%,
CC(=O)O[C@@]1(C(C)=O)CCC2C3C=C(Cl)C4=CC(=O)CC[C@]4(C)C3CC[C@]21C (some centres undefined),inactive,inactive,inactive,-2.19% (inactive),-10.2%,-9.83%,
CCCCCCCC/C=C/CCCCCCCCOP(=O)([O-])OCC[N+](C)(C)C,inactive,inactive,inactive,12.8% (inactive),12.4%,28.9%,
CCC(CCC(C)C1CCC2C3CC=C4CC(OC(C)=O)CC[C@@]4(C)C3CC[C@@]12C)C(C)C (some centres undefined),inactive,inactive,inactive,5.75% (inactive),28.8%,28.4%,
CC12CCCC(O)(C1)C1CC(C)(C)C1CC2 (centres undefined),inactive,inactive,inactive,4.18% (inactive),-0.674%,2.69%,
CC1=CCc2c(cc3oc(C)cc(=O)c3c2O)OC1,25.1 µM (active),inactive,inactive,15.7% (inactive),14.5%,19.5%,
CC(C1OC(C)(C)C(O)C1O)C1CC[C@@]2(C)C3=CCC4C(C)(C)C(=O)CC[C@]4(C)C3CC[C@@]12C (some centres undefined),inactive,inactive,inactive,5.14% (inactive),-0.971%,3.6%,
CC1=C(C(=O)O)N2C(=O)C(NC(=O)C(N)C3=CCC=CC3)C2SC1 (centres undefined),inactive,inactive,inactive,10.8% (inactive),14%,29.2%,
CC(C)CCCC(C)C1CCC2C3CC(O)[C@@]4(O)CC(O)CC[C@@]4(C)C3CC[C@@]12C (some centres undefined),inactive,inactive,inactive,4.13% (inactive),10.2%,14.9%,
